Measured values taken from PubChem BioAssay (NCI).
About 79,000 compounds went through this panel and 15% of them were active in at least one assay; those are over-represented in the sample as a whole. Values without a mark were called inactive. Calls of active or inactive are those of the source. No stated cut-off is given here; in the data, active means growth inhibition above about 70%; inactive means the rest.

Assays:
[1] = NCI Yeast Anticancer Drug Screen. Data for the rad50 strain (AID 155);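 further: 0% = growth of vehicle-only cultures of the same strain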; conditions: S. cerevisiae rad50 strain growth inhibition; at 50.0 µM; active compounds read high
Outline: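 A DNA repair-deficient yeast mutant serves as the test organism; compound-induced growth inhibition is calculated against vehicle-treated cells.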

[2] = NCI Yeast Anticancer Drug Screen. Data for the mec2-1 strain (AID 157); conditions: S. cerevisiae mec2-1 strain, at 50.0 µM, active compounds read high
Outline: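 Strain: mec2-1 (DNA repair/cell cycle alteration). Compound exposure, then growth measured; inhibition expressed relative to vehicle.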

[3] = NCI Yeast Anticancer Drug Screen. Data for the sgs1 mgt1 strain (AID 161);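 further: 0% = growth of cultures given vehicle only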; conditions: S. cerevisiae sgs1 mgt1 strain, at 50.0 µM, active compounds read high
Outline: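 Inhibition of yeast growth, normalised to vehicle-treated controls, is reported for a strain bearing genetic alterations in DNA damage repair.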

[4] = NCI Yeast Anticancer Drug Screen. Data for the cln2 rad14 strain (AID 165);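 further: 0% = growth equal to vehicle treated cultures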; conditions: S. cerevisiae cln2 rad14 strain, at 50.0 µM, active compounds read high
Outline: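 Compounds are applied to the cln2 rad14 yeast strain, and growth is then compared with that of vehicle-treated cultures to give inhibition.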

[5] = NCI Yeast Anticancer Drug Screen. Data for the bub3 strain (AID 167); conditions: S. cerevisiae bub3 mutant strain, at 50.0 µM, active compounds read high
Outline: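 Inhibition values come from growth of compound-treated mutant yeast normalised to vehicle-treated controls.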

[6] = NCI Yeast Anticancer Drug Screen. Data for the mlh1 rad18 strain (AID 175); conditions: S. cerevisiae mlh1 rad18 strain growth inhibition; at 50.0 µM; active compounds read high
Outline: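 Read-out is yeast growth inhibition, calculated against vehicle-only controls. The compound was applied to a strain engineered with DNA damage repair alterations.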

Row | SMILES | growth inhibition [1] | growth inhibition [2] | growth inhibition [3] | growth inhibition [4] | growth inhibition [5] | growth inhibition [6]
1 | CN(C)C(=N/O)/C(=N\O)N(C)C | -5.05% | -25% | -23.1% | -6.35% | -23.8% | -0.2%
2 | Cc1cc(C)[n+](C)c(/C=C\c2ccc(Cl)cc2)n1 | 7.3% | -6.95% | 10.8% | 3% | -4.45% | 12.9%
3 | Cc1ccc(OS(=O)(=O)NC(=O)NCc2ccco2)cc1 | 18.8% | 4.9% | 7.7% | 8.9% | 3.95% | 4.35%
4 | COc1cc(-c2oc3c(OC)c(OC)cc(O)c3c(=O)c2OC)ccc1O | 11.7% | -8.1% | -8.7% | -5.3% | -9.05% | -0.05%
5 | Cc1ccc(S(=O)(=O)N(CCO)CCCO)cc1 | -16.7% | -43.3% | -9.95% | 5.1% | -35.3% | 1.7%
6 | COc1ccc(OC)c(C(=O)CCCCCCCCC(=O)c2cc(OC)ccc2OC)c1 | 27.2% | 8% | 3.85% | 25.4% | -3.95% | 7.25%
7 | CC(CCC(=O)O)[C@H]1CCC2[C@@H]3C(=O)C[C@@H]4CC(O)CC[C@]4(C)C3CC[C@@]21C (stereo partly specified) | 38.8% | 18.1% | 41.5% | 35.8% | 19.9% | 23.1%
8 | CC(=O)[O][Ga]([Cl])[O]C(C)=O | 22.2% | 27.2% | 34.1% | 34.3% | 30.3% | 14.3%
9 | CC1=CC(=O)c2cc(C)ccc2C1=O | 6.1% | -15% | -8.35% | -32.5% | -2.95% | -3.25%
10 | O=C1c2ccccc2CC12CCC1(CC2)OCCO1 | -14% | -1% | 3.55% | 26.6% | -12.5% | -23.6%
11 | O=C(Oc1c(Cl)cc(Cl)cc1C=Nc1ccc(Cl)cc1)c1ccccc1 | 67.1% | 71.4% (active) | 88.7% (active) | 42.4% | 58.2% | 83.9% (active)
12 | NC(=O)C1C(=O)NC(=O)C1=O (stereo unspecified) | -21.5% | -17.9% | -8.75% | -7.7% | -9.75% | -22.4%
13 | Cc1cc(C)c(C(CC(=O)O)C(CC(=O)O)c2c(C)cc(C)cc2C)c(C)c1 (stereo unspecified) | -0.25% | 1.5% | -16.6% | -21.4% | -6.85% | 32.4%
14 | C#CCN(CC#C)C(=O)Nc1ccc(Cl)cc1 | -33.5% | -21.4% | -11.2% | -47% | -16.2% | 3.45%
15 | O=C(Nc1ccc(Cl)cc1[N+](=O)[O-])Oc1ccc(-c2ccccc2)cc1Cl | 99.5% (active) | 99.7% (active) | 99.7% (active) | 99% (active) | 99.4% (active) | 99.7% (active)
16 | CCN(CC)Cc1cc(C)c(O)c(N=Nc2cc(OC)c(N=Nc3ccc([N+](=O)[O-])cc3)cc2OC)c1C | 16% | 12.4% | 34.1% | 34.1% | 4.7% | 50.1%
17 | CC(=O)OC1=C(C)C2=C3OC(=O)C(C)=C3CC[C@@]2(C)CC1 | 3.7% | 1.2% | 6.85% | 19.4% | 25% | 6.95%
18 | CC(/C=C/c1ccccc1)=N\NC(=S)N/N=C(C)/C=C/c1ccccc1 | 10.5% | 37.6% | 21.5% | 9.3% | 49.5% | 11.1%
19 | COc1ccc2c(c1)CCC1=C2CCC2=CC(=O)CC[C@@]21C | 5.4% | 16.6% | 4.4% | 2.5% | 38% | -12.1%
20 | C=C1C(c2ccccc2)C(c2ccccc2)=C(C)C(c2ccccc2)=CN1C(=O)c1ccccc1 (stereo unspecified) | -3.05% | 8.7% | -9.2% | 23.2% | -4.7% | 15.2%
21 | C=Nc1ccc(C)cc1 | 6.7% | -14.8% | -12% | -15.7% | -2.7% | -18.4%

Row | SMILES | growth inhibition [1] | growth inhibition [2] | growth inhibition [3] | growth inhibition [4] | growth inhibition [5] | growth inhibition [6]
22 | CCOCCOCCOC(=O)CC(C)=O | 3.45% | 24.9% | 5.5% | -22.3% | -11.8% | -11.5%
23 | Fc1ccc(N2C(c3ccccc3)=N[C@@H](N3CCOCC3)[C@@H]2N2CCOCC2)cc1 | 21.4% | 11.2% | 4.2% | -19.9% | -2.2% | 20%
24 | Cc1ccc(N=C2C(=Nc3ccc(C)cc3)N(c3ccc(C)cc3)C(=S)N2C(=O)c2ccccc2)cc1 | -5.4% | -27.1% | 7.9% | 26.3% | -29.6% | -13.1%
25 | CC(=O)OC12C3C4C1C1C2C3C41OC(C)=O (stereo unspecified) | -4.95% | 11.8% | -24.1% | 0.9% | -16.4% | -7.5%
26 | CCOC(=O)c1c(Nc2ccccc2O)oc2ccccc12 | -0.4% | 3.1% | 6.95% | 17.6% | 6.45% | 11.9%
27 | CNC(C)C#N (stereo unspecified) | -17.7% | -11.6% | -11.9% | -19.6% | 0.75% | -11.6%
28 | CN(C)CCCNC(=O)N/N=C/c1ccc(O)cc1 | -10.2% | -25.1% | 7% | 17.8% | 1.65% | -25.2%
29 | COc1cc2c[n+]3ccc4ccccc4c3c(N)c2cc1OC | 16% | -8.2% | -10.6% | 15.8% | 5.9% | -4.85%
30 | CN(C)C=Nc1cc2c3c(c1)CCCN3CCC2 | 10.8% | -0.5% | 13.3% | 11.8% | -2.6% | 31.4%
31 | CCOC(=O)c1ccc(N2C(C#N)c3ccccc3OC2c2ccccc2O)cc1 (stereo unspecified) | 5.5% | 2.25% | 15.6% | -19.5% | 1.3% | 21.4%
32 | Cc1cccc2c1Oc1ccccc1C2N1C(=O)c2ccccc2C1=O (stereo unspecified) | 6.65% | 2.5% | 4.9% | 25.4% | 9.95% | 6.35%
33 | CCC1(C)NN=C2C(=CC=C3NNC(C)(CC)N32)n2cccc21 (stereo unspecified) | 36.9% | 8.8% | -19.1% | 3.5% | -2.65% | 26.4%
34 | CC(=O)Oc1ccc(=O)[nH]c1 | 1.3% | -11.9% | 2.2% | -18.4% | 2.75% | -48%
35 | CC(=O)CC(=O)NCCCN1CCCCC1 | -28.7% | -52.1% | -30.4% | -5.1% | -34.4% | -33.4%
36 | CCC(CC)C1CC[N-]CC1.CCC(CC)C1CC[N-]CC1.CCC(CC)C1CC[N-]CC1.CCC(CC)C1CC[N-]CC1.N#C[S-].N#C[S-].[Co] | 16.4% | 15.1% | 3.1% | 13.8% | 19.4% | 29.7%
37 | Nc1ccc(C(=O)NN2C(=O)C(Cl)C2c2ccccc2)cc1 (stereo unspecified) | -30.2% | -31.8% | -62.5% | -1.8% | -30.4% | -38.2%
38 | CCOC(=O)C1C(C)C2(C#N)C(=N)OC1(C)C2(C#N)C#N (stereo unspecified) | 21.5% | 19.1% | -6.6% | 1.5% | -22.4% | -12.9%
39 | O=C(c1ccccc1)[C@H]1Nc2ccc(Cl)cc2[C@H]2c3ccccc3O[C@H]21 | 33.9% | -6.7% | 12.4% | 18.8% | -1.45% | 2.5%
40 | COc1ccc(NC(=S)N(CCC#N)C2CCCCC2)cc1 | -1.1% | -24.3% | -3% | 16.8% | -1.5% | -4.05%
41 | CN=C(N)SCCCCCCSC(N)=NC | -1.5% | 0% | 16.6% | 26.1% | -3.6% | 4.15%
